Data published in ChEMBL document CHEMBL3433997, “St. Jude Leishmania screening dataset” (2016).

What was measured:
Type in all cases: functional
[1] = molecular target: Solute carrier family 2, facilitated glucose transporter member 1 (Homo sapiens) (UniProt P11166); assay: ST_JUDE_LEISH: Cytotoxicity at 2uM final concentration against transgenic Leishmania Mexicana promastigotes LmGLUT1 that are glucose transport deficient and complemented with the human glucose transporter GLUT1. Activity is measured by DNA content using SYBR green in vitro
Solute carrier family 2, facilitated glucose transporter member 1 (Homo sapiens), sequence (P11166 whole entry): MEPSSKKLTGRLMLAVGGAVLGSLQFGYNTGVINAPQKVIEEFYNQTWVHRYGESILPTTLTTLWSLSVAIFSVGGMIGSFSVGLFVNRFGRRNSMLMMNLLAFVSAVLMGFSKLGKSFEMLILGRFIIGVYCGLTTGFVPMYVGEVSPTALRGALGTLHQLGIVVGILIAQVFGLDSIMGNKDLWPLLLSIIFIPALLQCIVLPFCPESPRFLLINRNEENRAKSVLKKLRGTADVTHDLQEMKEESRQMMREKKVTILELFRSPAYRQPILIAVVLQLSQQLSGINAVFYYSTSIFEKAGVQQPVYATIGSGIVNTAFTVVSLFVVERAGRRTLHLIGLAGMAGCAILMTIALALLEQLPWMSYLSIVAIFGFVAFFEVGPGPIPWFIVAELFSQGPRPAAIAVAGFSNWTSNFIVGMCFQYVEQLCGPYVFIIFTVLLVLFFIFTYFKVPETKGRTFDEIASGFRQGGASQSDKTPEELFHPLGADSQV

[2] = molecular target: Hexose transporter 1 (Plasmodium falciparum) (UniProt O97467); assay: ST_JUDE_LEISH: Cytotoxicity at 2uM final concentration against transgenic Leishmania Mexicana promastigotes LmPfHT that are glucose transport deficient and complemented with the Plasmodium falciparum hexose transporter. Activity is measured by DNA content using SYBR green in vitro
[3] = molecular target: Glucose transporter (Leishmania mexicana) (UniProt O61059); assay: ST_JUDE_LEISH: Cytotoxicity at 2uM final concentration against transgenic Leishmania Mexicana promastigotes LmGT2 that are glucose transport deficient and complemented with the L. Mexicana glucose transporter 2. Activity is measured by DNA content using SYBR green in vitro

| Structure (SMILES) | inhibition [1] [%] | inhibition [2] [%] | inhibition [3] [%] |
| --- | --- | --- | --- |
| COc1ccc(Nc2nccc(N3CCC(NC(=O)C(C)c4ccc(Cl)cc4)C3)n2)cc1 (centres undefined) | -0.18 | 0.96 | 1.34 |
| COc1ccc2nccc([C@@H](O)CN3CCC(NC(=O)c4ccc(-c5ccccc5)s4)CC3)c2c1 | 9.94 | 14.6 | 4.67 |
| COc1cc2c(cc1S(=O)(=O)c1ccc(NC(=O)c3cc4ccccc4s3)cc1)CCN(C)CC2 | -1.48 | 3.2 | 1.94 |
| O=C(NCC1CCC(C(=O)NCc2cccc3ccccc23)CC1)c1ccc(O)c(-c2ccc(Cl)c(Cl)c2)c1 (centres undefined) | 5.23 | 3.37 | 4.73 |
| Cc1ccccc1Nc1cc(Nc2ccccc2C)c2ccccc2n1 | 42.9 | 42.2 | 16.1 |
| CS(=O)(=O)N(c1ccccc1)c1cc(C(=O)N[C@@H](Cc2ccccc2)[C@H](O)CNC2CC2)cc(N2CCCC2=O)c1 | 4.45 | 5.62 | 4.38 |
| COCCNCc1ccc(-c2cccc(CN(C(=O)NCCc3ccccc3)C3CCN(Cc4ccccc4)CC3)c2)cc1 | 1.13 | -0.26 | -1.5 |
| Cc1cccc(C)c1CNc1ccnc2ccccc12 | 1.11 | 2.91 | 6.9 |
| c1ccc2c(c1)ncc1c3ccccc3[nH]c21 | 7.76 | 7.76 | 4.67 |
| CN(C)C(=O)c1ccc(CN(Cc2ccc3c(c2)OCCO3)Cc2ccc3c(c2)OCO3)cc1 | 3.62 | 3.62 | 3.97 |
| COc1ccc(C(F)(F)F)cc1N1CCN(CCCCNC(=O)c2ccc(NC(=O)c3ccc(Cl)cc3)cc2)CC1 | 0.14 | 1.22 | -0.38 |
| Cc1cnc2cc3c(cc2c1N1CCN(C)CC1)NCC3 | -0.55 | -0.98 | -1.24 |
| COc1ccc(OCCON)cc1 | 7.35 | 10.4 | 8.87 |
| CCOC(=O)NC1=NC(C)(C)N(OCCCOc2cc(Cl)c(Cl)cc2Cl)C(NC(=O)OCC)=N1 | 2.08 | 0.27 | 1.36 |
| Cc1cc(O)c(C(C)C)cc1C1(c2cc(C(C)C)c(O)cc2C)OC(=O)c2ccccc21 | 8.43 | 6.64 | 6.75 |
| CCc1nnc2sc(-c3cccc(NC(=O)c4ccc(OC)c(Cl)c4)c3)nn12 | 1.05 | 2.45 | 3.88 |
| COc1nc2c(CCN3CCC(NCc4ccc5c(c4)NC(=O)CO5)CC3)c(Cl)cnc2cc1F | 3.07 | 0.9 | 1.45 |
| CCOC(=O)c1ccc(NC(=O)Nc2ccc(-c3ccc(-c4nc5cccc(C)c5[nH]4)s3)cc2)cc1 | 1.67 | 0.41 | 0.88 |
